Over roughly 8,300 sequences, “log2 fold change of degron read counts, EGFP-low vs EGFP+ sorted cells (limma voom), compound-induced degradation” has its median near -1.1; the highest 2% begin near 3.2. Only a selection was taken, and the highest values are over-represented in it overall.
Target: T1, CRBN, Q96SW2
T1 chain: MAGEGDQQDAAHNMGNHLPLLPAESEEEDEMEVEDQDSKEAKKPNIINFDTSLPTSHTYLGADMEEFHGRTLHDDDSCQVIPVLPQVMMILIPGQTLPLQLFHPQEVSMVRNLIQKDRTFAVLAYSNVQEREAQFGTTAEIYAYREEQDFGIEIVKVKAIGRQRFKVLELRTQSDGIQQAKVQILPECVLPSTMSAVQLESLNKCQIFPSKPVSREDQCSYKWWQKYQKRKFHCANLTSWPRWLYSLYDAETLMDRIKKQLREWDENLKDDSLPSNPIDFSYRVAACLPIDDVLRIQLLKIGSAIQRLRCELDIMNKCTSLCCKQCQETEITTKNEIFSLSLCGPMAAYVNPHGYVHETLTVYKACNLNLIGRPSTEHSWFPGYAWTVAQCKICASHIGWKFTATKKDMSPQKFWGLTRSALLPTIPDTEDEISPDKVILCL
Assay: log2 fold change of degron read counts, EGFP-low vs EGFP+ sorted cells (limma voom), compound-induced degradation; higher = more compound-induced degradation of the degron-EGFP fusion; degrons are variants of IKZF1/3 zinc finger 2; compound dose not given here
Settings: Jurkat, 18 h

[1] = compound: compound 19 (5-tert-butyl-thalidomide)
[2] = compound: compound 22 (5-morpholino-thalidomide)
[3] = compound: compound 33 (diphenyl IMiD analogue)
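Further: pooled lentiviral library of zinc finger degron-EGFP fusions in mCherry-positive Jurkat cells, FACS-sorted after compound exposure, with degron abundance counted by next-generation sequencing.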

Sequence	log2 fold change of degron read counts [1]	log2 fold change of degron read counts [2]	log2 fold change of degron read counts [3]	log2 fold change of degron read counts (compound: thalidomide)
LECPICGFPCTQKGNLLRHIKL [46L_47E_49P_50I_52G_53F_54P_55C_67L_, Q9UKT9]	-1.29	-1.77	-0.153	1.04
FGCNQCGHHFTQKGNLLRHIKL [46F_47G_49N_50Q_52G_53H_54H_55F_67L_, Q9UKT9]	-2.24	-2.34	-1.76	-1.83
FGCEICGHTFTQKGNLLRHIKL [46F_47G_49E_50I_52G_53H_54T_55F_67L_, Q9UKT9]	-3.25	-2.98	-3.48	-3.14
FMCEICGHIFTQKGNLLRHIKL [46F_47M_49E_50I_52G_53H_54I_55F_67L_, Q9UKT9]	-2.42	-2.92	-1.97	-2.73
LQCNQCGFNCTQKGNLLRHIKL [46L_47Q_49N_50Q_52G_53F_54N_55C_67L_, Q9UKT9]	-2.28	-2.12	-2.51	-1.67
FHCPICGHHFTQKGNLLRHIKL [46F_47H_49P_50I_52G_53H_54H_55F_67L_, Q9UKT9]	-1.89	-2.04	-1.22	-1.88
FDCNVCGAQFTQKGNLLRHIKL [46F_47D_49N_50V_52G_53A_54Q_55F_67L_, Q9UKT9]	-1.58	-1.29	-0.82	-0.778
FVCEQCGAGFTQKGNLLRHIKL [46F_47V_49E_50Q_52G_53A_54G_55F_67L_, Q9UKT9]	-1.4	-0.248	0.586	1.2

Source: the supplement of paper PMC12645437, “Orthogonal IMiD-Degron Pairs Induce Selective Protein Degradation in Cells” (ACS Chemical Biology, 2025)
